BAZ2B block: qHTS Assay for Inhibitors of BAZ2B; AlphaScreen BAZ2B-H3K14Ac peptide displacement; Potency, µM (titrated, usually from 114 µM), for the others: top-dose activity change, negative = inhibition, most hits filed as inhibitors; actives 4.4% (n = 360,000); AID 504333, 2011; further: on the % scale 0 is the no-effect control and ±100 the full control effect; nearly all actives have a fitted effect of over 60% in size
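In this displacement format the biotinylated H3(5-23) peptide acetylated at Lys14 serves as ligand at 50 nM, with BAZ2B at 50 nM in PBS pH 7.4 containing 0.01% Tween-20. Donor and acceptor beads are 10 ug/mL final.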
JMJD2A Tudor inh: qHTS Assay for Inhibitors of JMJD2A-Tudor Domain. AlphaScreen JMJD2A-Tudor / H3K4me3 peptide binding. Potency, µM (highest dose often 114 µM), for the others: at the highest dose activity change, negative = inhibition, most hits filed as inhibitors. actives 4.4% (n = 390,000). AID 504339, 2011. Lysine-specific demethylase 4A (Homo sapiens), O75164; further: on the % scale 0 is the no-effect control and ±100 the full control effect; nearly all actives have a fitted effect of over 50% in size
Target sequence (O75164 whole entry, looked up, the tested form may be a part): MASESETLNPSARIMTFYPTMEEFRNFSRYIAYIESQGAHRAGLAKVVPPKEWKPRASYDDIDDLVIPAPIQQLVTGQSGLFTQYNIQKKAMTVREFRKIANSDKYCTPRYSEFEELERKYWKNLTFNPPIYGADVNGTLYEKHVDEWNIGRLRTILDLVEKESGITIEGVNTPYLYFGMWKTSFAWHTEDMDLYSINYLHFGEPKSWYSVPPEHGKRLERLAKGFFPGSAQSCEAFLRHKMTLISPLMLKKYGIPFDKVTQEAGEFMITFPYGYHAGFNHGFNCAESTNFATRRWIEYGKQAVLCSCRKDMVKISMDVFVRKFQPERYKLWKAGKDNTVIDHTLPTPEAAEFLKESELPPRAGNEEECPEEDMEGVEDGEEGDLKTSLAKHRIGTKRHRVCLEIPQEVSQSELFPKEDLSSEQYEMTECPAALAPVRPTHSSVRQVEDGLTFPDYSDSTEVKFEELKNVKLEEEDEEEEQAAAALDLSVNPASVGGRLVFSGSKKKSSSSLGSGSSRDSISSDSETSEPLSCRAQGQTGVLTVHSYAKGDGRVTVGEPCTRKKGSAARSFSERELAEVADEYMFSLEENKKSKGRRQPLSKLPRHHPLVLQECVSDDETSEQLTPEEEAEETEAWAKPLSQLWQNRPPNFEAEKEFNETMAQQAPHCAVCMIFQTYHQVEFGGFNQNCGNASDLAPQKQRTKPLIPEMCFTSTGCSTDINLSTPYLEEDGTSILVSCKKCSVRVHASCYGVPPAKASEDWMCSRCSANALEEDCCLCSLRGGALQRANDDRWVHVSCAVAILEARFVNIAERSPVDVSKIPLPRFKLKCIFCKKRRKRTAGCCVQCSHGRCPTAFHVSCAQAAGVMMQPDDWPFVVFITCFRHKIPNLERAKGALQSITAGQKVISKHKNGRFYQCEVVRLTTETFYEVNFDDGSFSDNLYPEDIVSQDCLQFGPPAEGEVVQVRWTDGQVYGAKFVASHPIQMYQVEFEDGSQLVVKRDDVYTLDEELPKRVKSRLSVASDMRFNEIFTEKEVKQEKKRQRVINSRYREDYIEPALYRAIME
L3MBTL1 inh: qHTS Assay for the Inhibitors of L3MBTL1; Potency, µM (series often up to 57.1 µM), inactives show at the top dose activity, negative = inhibition, hits mostly inhibitors; Lethal(3)malignant brain tumor-like protein 1 (Homo sapiens), Q9Y468; AID 485360, 2010; actives 0.66% (n = 230,000); AlphaScreen L3MBTL1–H3K9me1 peptide binding; further: on the % scale 0 is the no-effect control and ±100 the full control effect; nearly all actives have a fitted effect of over 60% in size
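Read-out is AlphaScreen signal from streptavidin donor and nickel chelate acceptor beads (10 ug/mL final each) bridging L3MBTL1 (50 nM) and biotinylated K9-monomethylated H3(1-15) peptide (75 nM), after 30 min compound exposure at room temperature.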
HP1b chromo inh: HTS for Inhibitors of HP1-beta Chromodomain Interactions with Methylated Histone Tails | Chromobox protein homolog 1 (Homo sapiens), P83916 | AlphaScreen HP1-beta / biotin-H3K9me3 peptide binding | Potency, µM (highest dose often 114 µM), for inactives: at the highest dose activity change, negative = inhibition, most hits filed as inhibitors | actives 0.56% (n = 390,000) | AID 540317, 2011; further: nearly all actives have a fitted effect of over 70% in size
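HP1-beta protein (50 nM final) preincubated 30 min at room temperature with biotinylated H3(1-18)K9me3 peptide (50 nM) in PBS pH 7.4, 0.01% Tween-20, then compound added for 30 min. AlphaScreen streptavidin donor/nickel chelate acceptor beads (10 ug/mL final), 30 min dark, luminescence read.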
GLS inhibitor: qHTS for Inhibitors of Glutaminase (GLS) | Glutaminase kidney isoform, mitochondrial (Homo sapiens), O94925 | GLS enzymatic activity, qHTS titration | Potency, µM (doses to about 45.5 µM), inactives show at the top dose activity change, negative = inhibition, most hits filed as inhibitors | actives 0.21% (n = 410,000) | AID 624170, 2012; further: on the % scale 0 is the no-effect control and ±100 the full control effect
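Coupled fluorescence readout: glutamate oxidase/HRP/Amplex Red detect glutamate formed by hKGA from L-glutamine (1 mM solution added). Buffer 45 mM KH2PO4 pH 8.2, 0.02% Tween-20; reads at t0 and 30 min RT.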
G9a block: qHTS Assay for Inhibitors of Histone Lysine Methyltransferase G9a; Potency, µM (doses to about 102 µM), without a hit: at the highest dose activity, negative = inhibition, hits mostly inhibitors; G9a H3K9 monomethylation, AlphaScreen, 2 h; actives 8.8% (n = 350,000); further: on the % scale 0 is the no-effect control and ±100 the full control effect; nearly all actives have a fitted effect of over 75% in size
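Chemiluminescent proximity detection of H3K9 monomethylation, read after 10 min bead incubation in the dark. Reaction: 20 nM G9a, 500 nM biotin-H3K9 peptide, 20 uM SAM cofactor, 2 h, room temperature, following 15 min enzyme-compound preincubation.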
Numbers without * were called inactive; ? = inconclusive; nt = no result given; [ ] = remark or other dose. Compounds with a hit are over-represented: about 10% of the library has one in this group of screens. The call rests on the fitted dose curve; in most records, active means well fitted curve in the direction sought with a large enough effect; inconclusive means small, poorly fitted or top-dose-only effect, or another doubt; inactive means no such curve, though single readings can be large; an effect the other way counts as inactive or inconclusive. Potency means the concentration at half of the fitted maximal effect.

SMILES | BAZ2B block | JMJD2A Tudor inh | L3MBTL1 inh | HP1b chromo inh | GLS inhibitor | G9a block
COc1cc(/C=C2\SC(=S)N(C(C(=O)O)c3ccccc3)C2=O)ccc1O (stereo unspecified) | ? | -32% | 0% | ? | ? | 8.9µM*
CC(=O)c1cccc(-c2csc(N3CCC(C(N)=O)CC3)n2)c1 | 50µM* | -19% | -7% | 45% | 3% | ?
CC(C)CCNC(=O)C1CCN(S(=O)(=O)c2cccc3nsnc23)CC1 | nt | -8% | nt | 25% | 6% | -16%[59 µM]
CCC(C)CCCCC(=O)NC(CCN)C(=O)NC(C(=O)NC(CCN)C(=O)NC1CCNC(=O)C(C(C)O)NC(=O)C(CCN)NC(=O)C(CCN)NC(=O)C(CC(C)C)NC(=O)C(Cc2ccccc2)NC(=O)C(CCN)NC1=O)C(C)O (stereo unspecified) | nt | nt | nt | nt | 0% | -43%[2.33 µM]
Cc1nnc(SC(C)C(=O)Nc2ccc(N3CCOCC3)cc2)n1Cc1ccccc1 (stereo unspecified) | 0% | -10% | -6% | 13% | 18% | 71µM*
CCOc1ccc(NC(=O)CN2C(=O)COc3ccc(S(=O)(=O)Nc4ccccc4)cc32)cc1 | -28% | -19% | nt | 16% | -1% | -31%[59 µM]
CN(C)c1oc(-c2ccccc2Cl)nc1P(=O)(c1ccccc1)c1ccccc1 | ? | 56µM* | nt | -16% | 1% | ?
O=C(Nc1cccc(C(=O)N2CCN(c3ccc(F)cc3)CC2)c1)c1nsc2ccccc12 | -13% | -19% | nt | 19%[57 µM] | -4% | ?
CCOC(=O)N1CCN(C(=O)CCCn2c(=S)[nH]c3ccccc3c2=O)CC1 | ? | ? | nt | 39% | -19% | ?
COc1ccc(F)cc1S(=O)(=O)NCC(c1ccco1)S(=O)(=O)c1ccc(F)cc1 (stereo unspecified) | -5% | -17% | nt | 27% | -8% | -3%[59 µM]
CCOc1ccc(NC(=O)c2cc3ccccc3cc2O)cc1 | 56µM* | 79µM* | nt | -8% | ? | -40%[12.7 µM]
CCOC(=O)C[n+]1c(C)sc2ccc(OC)cc21 | ? | 50µM* | 1% | ? | 31% | 1.3µM*
C#CCOCCOCCOCCNc1nc(N2CCN(C(=O)CCCCCCCCCCNC(=O)[C@H](CO)n3cc(CCCSC)nn3)CC2)nc(N2CCN(C(=O)CCCCCCCCCCNC(=O)[C@H](CCCCN)n3cc(C[C@@H](C)CC)nn3)CC2)n1 | ? | nt | -12% | nt | nt | -46%[12.7 µM]
CC(C)N1C/C(=C/c2ccsc2)C(=O)/C(=C/c2ccsc2)C1 | 45µM* | ? | -13% | -13% | 0% | ?
Cc1ccc(OCC(=O)NNC(=S)NC(=O)C2CC2)c(C)c1 | -22% | nt | nt | nt | nt | 10µM*
COc1ccccc1N1CCN(C2CCCN(S(=O)(=O)c3ccc(C)cc3)C2)CC1 (stereo unspecified) | -32% | -31% | nt | 6% | 7% | 56µM*
Cc1ccc(C(=O)O)cc1-c1ccc(/C=C2\SC(=O)N(CC(=O)Nc3ccccc3)C2=O)o1 | 22µM* | 35µM* | ? | ? | -13% | 7.1µM*
CN(C)c1ccc(/C=C/C(=O)c2cccnc2)cc1 | 5% | 32% | 21% | 74% | 26% | 11%
CC(=O)N/C(=C\c1ccccc1)C(=O)NC(C)C(=O)O (stereo unspecified) | -21% | -2% | 1% | 20% | -13% | 56µM*
COC(=O)c1ccc[n+](CC(=O)Nc2ccc(OC(F)F)cc2)c1 | -14% | ? | 2% | ? | 0% | 45µM*
Cc1sc2ncnc(SCC(=O)NC(=O)c3cccn3C)c2c1C | -21% | -25% | nt | 4% | 4% | 32µM*
Cc1ccc(NC(=S)Nc2cccc3cnccc23)cc1C | -36% | -34% | -23% | ? | 0% | -4%[12.7 µM]
O=C1C(Cl)=C(Nc2ccccc2)C(=O)c2ccccc21 | ? | -18% | -12% | -2% | 0% | ?
COCCNc1oc(Cc2cccc3ccccc23)nc1C#N | ? | -27% | -15% | -13% | -4% | 79µM*
C=CCn1c(NCc2ccc(N(C)C)cc2)nc2ccccc21 | 45µM* | ? | -20% | ? | 41% | ?
SMILES | BAZ2B block | JMJD2A Tudor inh | L3MBTL1 inh | HP1b chromo inh | GLS inhibitor | G9a block
COc1cccc(N=CNc2cccc(OC)c2)c1 | nt | 50µM* | nt | -20% | -6% | nt
COc1ccc(NC(=O)CSc2nc(-c3cccs3)cc(C(F)(F)F)n2)cc1OC | -1% | -15% | nt | -6% | -13% | -12%[59 µM]
O=C(N/N=C/c1cccnc1)c1ccc(Cl)c(Cl)c1 | nt | 3% | nt | 37% | -9% | nt
COc1ccc(CCN2CC(C(=O)Nc3ccc4c(c3)OCO4)CC2=O)cc1OC (stereo unspecified) | ? | 79µM* | nt | ? | 32% | 1%[59 µM]
COC1=C(OC)C(=O)C(CC=C(C)CCC=C(C)CCC=C(C)CCC=C(C)CCC=C(C)CCC=C(C)CCC=C(C)CCC=C(C)CCC=C(C)CCC=C(C)C)=C(C)C1=O | nt | nt | nt | nt | -2% | nt
Cc1nnc(N/N=C/c2ccc(-c3ccc(Br)cc3)o2)n1N | nt | -30% | -23% | -14% | -19% | -46%
Cc1cccc2sc(N(CCN3CCOCC3)C(=O)CCS(=O)(=O)c3ccccc3)nc12 | 0% | -16% | -7% | 17% | 5% | 50µM*
Cc1ccc(-n2c(=O)c3c4c(sc3n(CC(=O)c3ccc(Cl)cc3)c2=O)CCC4)cc1C | 3% | -19% | nt | 8% | 2% | 13%[59 µM]
Cn1c(=O)c2c(nc(NCc3ccccc3)n2Cc2ccc(Cl)c(Cl)c2)n(C)c1=O | -28% | -24% | nt | 4% | 0% | -41%[59 µM]
COc1cc(OC)c(Nc2cc(C)nc3nc(C)nn23)cc1Cl | -5% | -14% | 2% | 18% | 28% | ?
Cc1cc2[nH]c3c(c[n+](C)c4ccccc34)c2cc1C | ? | -7% | 10% | 22% | -14% | 18µM*
Cc1cc(OCC(=O)Nc2ncn[nH]2)ccc1Cl | 45µM* | ? | -22% | 43% | 7% | -37%[2.33 µM]
CC1=C(C(=O)OCc2ccccc2)C(c2ccc([N+](=O)[O-])cc2)NC(=O)N1C (stereo unspecified) | -30% | -23% | -6% | 18% | -7% | 1%
O=C(O)CSc1nc2ccc(NC(=O)COc3ccc(Cl)cc3)cc2s1 | 71µM* | ? | nt | 29% | -14% | -42%[59 µM]
CCOC(=O)c1cnc2ccc(OC)cc2c1Nc1ccc(OCc2ccccc2Cl)cc1 | -12% | -21% | nt | 45% | -5% | -3%[59 µM]
COc1cccc2c1cc1c(=O)n(CC(=O)N3CCN(c4cccc(C)c4)C(C)C3)nc(C)n12 (stereo unspecified) | 21% | -15% | nt | 79% | 4% | 22%[59 µM]
O=C(CCN=C1NS(=O)(=O)c2ccccc21)OCC(=O)c1ccccc1Cl | 0% | -15% | 5% | 10% | 5% | 56µM*

High-throughput results deposited in PubChem BioAssay by National Center for Advancing Translational Sciences (NCATS).
